Measured values reported in PubChem BioAssay (NCI).
Compounds without any hit were thinned out: in the full panel of roughly 83,000, 20% have a hit.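 Compound tested at a single concentration for 48 hours in 96-well plates; a percent growth value below 10 was scored as active.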 Activity calls are given as the source filed them.

Tests used:
Assay in all cases: NCI-60 one-dose screen, 48 h (100 = growth as untreated, 0 = no growth, -100 = all killed)
Conditions in all cases: 10 µM unless noted
[1] = test system: DU-145 prostate
[2] = test system: K-562 leukemia
[3] = test system: MALME-3M melanoma
[4] = test system: MDA-MB-231 breast
[5] = test system: RXF 393 renal
[6] = test system: SF-268 CNS
[7] = test system: SF-295 CNS
[8] = test system: SF-539 CNS
[9] = test system: UACC-257 melanoma
[10] = test system: M14 melanoma

Measured: growth

CC1(C)N=C(N)N=C(N)N1c1cccc(/C=C/C=C/c2cccc([N+](=O)[O-])c2)c1
inactive: [1] 73% | [2] 20.6% | [3] 66.3% | [4] 81.3% | [5] 90.4% | [6] 42.5% | [7] 83.8% | [8] 15.9% | [9] 41.4% | [10] 74.5%

COC(=O)c1c2c(c(C)[n+]([O-])c1C)C(=O)C=C(NCc1cccc(Cl)c1)C2=O
active: [1] -98.3% | [2] -1.12% | [3] -96.9% | [4] -27.3% | [5] -32.1% | [6] -0.347% | [7] -96% | [8] -91.7% | [9] -88.5% | [10] -79.6%

CCN1CCN(c2ccc(Nc3ncc4ccc5ncn(C(C)C)c5c4n3)nc2)CC1
active: [1] -22.7% | [2] 9.12% | [3] -34% | [4] 0.653% | [5] -85.4% | [6] -34.2% | [7] -17.8% | [8] -75.8% | [9] 0.866% | [10] -23.8%

O=C1NC(=S)S/C1=C\c1cccc([N+](=O)[O-])c1
inactive: [1] 111% | [2] 68.5% | [3] 153% | [4] 93.8% | [5] 153% | [6] 89.9% | [7] 91.3% | [8] 88.6% | [9] 88.8% | [10] 97.4%

Cc1cc(NS(=O)(=O)c2ccc(NC(=O)COc3ccc(-c4cc5ccccc5[nH]4)cc3)cc2)no1
inactive: [1] 18.5% | [3] 47.6% | [4] 18.9% | [6] 27.3% | [9] 56.9%
active: [2] 6.89% | [5] -24.6% | [7] 8.98% | [8] 6.2% | [10] -15.4%

Cc1nc2cc(Nc3nc(N4CCOCC4)nc(N4CCN(C)CC4)n3)ccc2n1Cc1ccccc1
inactive: [1] 114% | [2] 90.3% | [3] 106% | [4] 100% | [5] 101% | [6] 96.2% | [7] 95.2% | [8] 91.3% | [9] 99.2% | [10] 110%

Cc1nc(NN)c([N+](=O)[O-])c(NN)n1
inactive: [1] 109% | [2] 93.6% | [3] 106% | [4] 107% | [5] 160% | [6] 102% | [7] 98.5% | [8] 95.2% | [9] 99.3% | [10] 98.2%

COc1ccc(C(=O)C2=CC(=O)C(=O)C2)cc1OC
inactive: [1] 111% | [2] 116% | [3] 114% | [4] 124% | [5] 106% | [6] 103% | [7] 100% | [8] 95.5% | [9] 115% | [10] 107%

O/N=C/c1cccs1
inactive: [1] 116% | [2] 87.2% | [3] 105% | [4] 112% | [5] 107% | [6] 111% | [7] 95% | [8] 96.9% | [9] 98.5% | [10] 105%

COc1ccc(-c2nc(Nc3ccc(F)cc3)nc(Nc3ccc4c(c3)nc(C)n4Cc3ccccc3)n2)cc1
inactive: [1] 54.7% | [2] 16.1% | [3] 52.8% | [4] 31.2% | [5] 35.7% | [6] 46.9% | [7] 49% | [8] 67.8% | [9] 43.8% | [10] 38.9%

ONc1nc(NO)c2[nH]cnc2n1
inactive: [1] 74.6% | [2] 23% | [3] 90.8% | [4] 77.4% | [5] 86.1% | [6] 58.8% | [7] 91% | [8] 103% | [9] 105% | [10] 76.7%

CCOC(=O)c1c(Cl)c2c(n1Cc1cc(OC)cc(OC)c1)-c1oncc1CCC2
inactive: [1] 21.5% | [3] 22.6% | [4] 35.5% | [5] 21.7% | [6] 50.5% | [9] 72.4% | [10] 12.7%
active: [2] 9.73% | [7] 6.63% | [8] 7.36%

Nc1cc2[nH]c(=O)c3ccccc3c2cc1Br
inactive: [1] 77% | [2] 95% | [3] 102% | [4] 53.2% | [5] 85.4% | [6] 86.3% | [7] 95.6% | [8] 74.6% | [9] 109% | [10] 83.3%

O=C(CC(O)c1ccccc1)Nc1ccccn1 (stereo not given)
inactive: [1] 104% | [2] 84.1% | [3] 94.2% | [4] 104% | [5] 131% | [6] 103% | [7] 108% | [8] 97.6% | [9] 94.9% | [10] 99.7%

Cc1nc2cc(Nc3nc(NCCN)nc(Nc4ccc(F)cc4)n3)ccc2n1Cc1ccccc1
active: [2] -36.8%
inactive: [1] 82.2% | [3] 93.5% | [4] 60.4% | [5] 72% | [6] 71.8% | [7] 79.8% | [8] 96% | [9] 90.5% | [10] 81.6%

O=C1c2ccccc2-c2cn(Cc3ccccc3)c3cccc(c23)C1c1cccnc1 (stereo not given)
inactive: [1] 60.7% | [2] 26.8% | [3] 38.9% | [4] 52.4% | [5] 57.9% | [6] 58% | [7] 25.9% | [8] 54.7% | [9] 55% | [10] 48.4%

COc1ccc(/C=C2\SC(=O)N(CN3CCN(c4cc5c(cc4F)c(=O)c(C(=O)O)cn5C4CC4)CC3)C2=O)cc1
inactive: [1] 109% | [2] 114% | [3] 97.6% | [4] 106% | [5] 108% | [6] 99% | [7] 99.6% | [8] 107% | [9] 96.7% | [10] 88.6%

CSc1ccc(OC(C)=O)cc1C
inactive: [1] 94% | [2] 114% | [3] 95.5% | [4] 113% | [5] 98.5% | [6] 94.3% | [7] 97.7% | [8] 98.5% | [9] 97.6% | [10] 101%

Nc1nc(-c2ccnc(Cl)c2)nn1-c1nc2ccccc2s1
inactive: [1] 115% | [2] 112% | [3] 97.3% | [4] 89.5% | [5] 108% | [6] 100% | [7] 101% | [8] 98.5% | [9] 113% | [10] 101%

Cc1ccc2nc(NC(=O)CSC(=S)N3CCN(Cc4ccccc4)CC3)sc2c1
active: [1] -96.9% | [3] -58% | [4] -7.45% | [5] -58% | [6] -14.9% | [7] -13.1% | [8] 1.99% | [9] -63.4% | [10] -56.7%
inactive: [2] 11.8%

C[C@@H](Oc1cc(-c2cnn(C3CC4(CCNCC4)C3)c2)cnc1N)c1c(F)ccc(Cl)c1Cl
inactive: [1] 37.9%
active: [2] -19.9% | [3] -67.6% | [4] -54% | [5] -31.5% | [6] -24.5% | [7] -10.2% | [8] -90.7% | [9] -89.5% | [10] -75.5%

C=CC[P+](c1ccccc1)(c1ccccc1)c1ccccc1
inactive: [1] 79.4% | [2] 27.2% | [3] 47.8% | [4] 67.9% | [5] 95.3% | [6] 79.2% | [7] 80% | [8] 61.1% | [10] 62.4%
active: [9] -3.34%

Cc1nc2cc(Nc3nc(Nc4ccc(F)cc4)nc(N4CCCC4)n3)ccc2n1Cc1ccccc1
active: [1] -41.5% | [2] 0.0326% | [3] -61.6% | [4] -59.7% | [5] -83.5% | [6] -26.3% | [7] -26.8% | [8] -25% | [9] -22.7% | [10] -48.1%

CCCCCCCCCCCC(=O)[O][Sn]([CH2]CCC)([CH2]CCC)[CH2]CCC
active: [1] -98.7% | [2] -29.9% | [3] -96.1% | [4] -94.6% | [5] -72.4% | [6] -83.7% | [7] -83.8% | [8] -97.7% | [9] -96.5% | [10] -99.6%

CCC(=O)Nc1nnc(Cc2ccc(OC)c(OC)c2)s1
active: [1] -49.6% | [2] 2.4% | [3] -46.3% | [4] 1.66% | [5] -32.9% | [6] -14% | [7] -78.7% | [8] -74.1% | [9] -26.3%
inactive: [10] 22.7%

CCC(C)[C@H]1O[C@]2(CC[C@@H]1C)C[C@@H]1C[C@@H](C/C=C(\C)[C@@H](OC3C[C@H](OC)C(O[C@H]4C[C@H](OC)[C@@H](O)[C@H](C)O4)[C@H](C)O3)[C@@H](C)/C=C/C=C3\CO[C@@H]4[C@H](O)C(C)=C[C@@H](C(=O)O1)[C@]34O)O2 (stereo not given in full)
active: [3] 0.803% | [4] -15.6% | [5] -23.1% | [7] -36.7% | [8] -15.4% | [10] -73.1%
inactive: [1] 22.1% | [2] 14.1% | [6] 25.1% | [9] 47.3%

C[C@]1(CO)C[C@@H](O)C[C@]2(C)[C@@H]1CC[C@@]13C[C@@H]4[C@@H](C[C@H]12)[C@]4(C)C3
inactive: [1] 111% | [2] 101% | [3] 94.4% | [4] 98% | [5] 119% | [6] 100% | [7] 104% | [8] 99.4% | [9] 106% | [10] 94.8%
